Source: PubChem (National Center for Advancing Translational Sciences (NCATS))
A selection: hits, their analogues and other compounds. The true share with any hit is near 12%.
Pf growth 96h: Primary qHTS for delayed death inhibitors of the malarial parasite plastid, 96 hour incubation; Potency, µM (highest dose often 28.7 µM), inactives show top-dose activity change, negative = inhibition, hits mostly inhibitors; actives 6.9% (n = 320,000); AID 504834, 2011; P. falciparum luciferase reporter growth, 96 h; further: on the % scale 0 is the no-effect control and ±100 the full control effect
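Plates of compound plus infected erythrocytes (2% hematocrit, 0.05% parasitemia final) incubate 96 hours, 37 C, 5% CO2. Detection reagent added; reduced luminescence from the parasites' luciferase reporter flags inhibition.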
Sm TGR block: qHTS Assay for the Inhibitors of Schistosoma Mansoni Peroxiredoxins; Potency, µM (highest dose often 114 µM), without a hit: at the top dose activity change, negative = inhibition, actives largely listed as inhibitors; actives 3% (n = 360,000); purified TGR, DTNB reduction, TNB absorbance 405 nm; further: on the % scale 0 is the no-effect control and ±100 the full control effect; nearly all actives have a fitted effect of over 60% in size
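Kinetic colorimetric format: TGR-catalysed, NADPH-driven DTNB reduction monitored via TNB absorbance. Enzyme dispensed at 20 nM; compound exposure 15 min at room temperature before reaction start.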
Pf growth 48h: Primary qHTS for delayed death inhibitors of the malarial parasite plastid, 48 hour incubation. Potency, µM (highest dose often 28.7 µM), inactives show at the highest dose activity change, negative = inhibition, usual class: inhibitors. actives 5.9% (n = 310,000). P. falciparum luciferase growth in erythrocytes, 48 h; further: on the % scale 0 is the no-effect control and ±100 the full control effect
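Growth was read as firefly luciferase luminescence after a 48 h, 37 C, 5% CO2 exposure of compounds to reporter-bearing P. falciparum cultures (0.1% parasitemia, 2% hematocrit final) in Albumax-supplemented RPMI 1640.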
SARS PLpro yeast: qHTS of Yeast-based Assay for SARS-CoV PLP; S. cerevisiae expressing SARS-CoV PLpro, growth rescue; Potency, µM (highest dose often 32.9 µM), for inactives: at the top dose activity, positive = growth rescue, actives largely listed as activators; actives 0.19% (n = 330,000); AID 485353, 2010; calls by dose curve; further: 0% is about no effect; nearly all actives have a fitted effect of over 55% in size
Starred values were filed as active, the others as inactive; ? = inconclusive; nt = not tested or not shown. Unless noted, the call rests on the fitted dose curve; in most records, active means well fitted curve in the direction sought with a large enough effect; inconclusive means small, poorly fitted or top-dose-only effect, or another doubt; inactive means no such curve, though single readings can be large; an effect the other way counts as inactive or inconclusive. Potency means the concentration at half of the fitted maximal effect.

SMILES	Pf growth 96h	Sm TGR block	Pf growth 48h	SARS PLpro yeast
Cc1[nH]c(C)c(S(=O)(=O)NCc2ccc(F)cc2)c1C(=O)N1CCCCC1	?	-1%	-9%	?
COc1ccc2c(c1)CCc1c(C(=O)NCCc3ccc(OC)c(OC)c3)noc1-2	16%	-4%	11%	7%
COc1ccc2cc(C(=O)C3CCCN(Cc4ccccn4)C3)ccc2c1 (stereo not drawn)	-21%	7%	9.3µM*	-1%
Cc1ccc(NCc2nnc3n2CCCCC3)cc1Cl	nt	0%	nt	nt
Cc1ccc(CNc2nc(-c3cccnc3)nc3ccccc23)cc1	?	-9%	6.6µM*	-17%
CCOC(=O)C1=C(c2ccccc2)N2CCS(=O)(=O)N=C2S1	10µM*	-3%	-1%	-7%
CCCCOc1ccc(N2C(N)=NC(N)=NC23CCCCC3)cc1	?	-9%	10µM*	1%
O=C(c1cc(COc2ccc(F)cc2F)on1)N1CCN(C2CCCC2)C(=O)C1	-12%	-14%	8.3µM*	4%
CC1(C)C(=S)N(Cc2ccccc2)c2ccccc21	1%	3%	4%	-4%
Cc1ccc2nc(SCC(=O)Nc3cccnc3Cl)[nH]c2c1	-20%	6%	-29%	-3%
CCCCn1c(NS(=O)(=O)c2ccccc2)c(C(=O)OCC)c2nc3ccccc3nc21	?	-31%	1.7µM*	-34%
CC(=O)Nc1ccc(S(=O)(=O)N2CCN=C2SCc2ccc([N+](=O)[O-])cc2)cc1	?	-10%	?	-4%
COc1ccc(CCn2c(SCC(=O)Nc3cc(C)on3)nc3ccccc3c2=O)cc1OC	0%	-34%	46%	0%
Cc1ccc(/C=C(\C#N)C(=O)Nc2cccc(C)n2)cc1	-9%	9%	12%	2%
CCCCOc1cccc(C(=O)N(Cc2ccc(Br)o2)C2CCS(=O)(=O)C2)c1 (stereo not drawn)	nt	-2%	nt	nt
Cc1occc1C(=O)N1CCN(C(c2ccccc2)c2ccccc2)CC1	-2%	?	1.3µM*	-30%
Cn1cccc1CC(=O)N/N=C\c1c2ccccc2cc2ccccc12	22%	-32%	18%	-1%
O=[N+]([O-])c1ccc(S(=O)(=O)N2CCn3cccc3C2c2ccccc2F)cc1 (stereo not drawn)	nt	35µM*	nt	nt
COc1ccc(NC(=O)CSCC(=O)N(C)Cc2ccc(Cl)c(Cl)c2)cc1	?	-8%	13µM*	-19%
CC(=O)Nc1ccc2c(c1)n(C)c(=O)n2C	nt	1%	9%	?
c1ccc(C2=Nn3c(nnc3-c3cccs3)SC2)cc1	3%	8%	-12%	-1%
Cc1ccc(-c2c[n+](CC(=O)Nc3c(C)cccc3C)c3n2CCC3)cc1	15µM*	-5%	?	-1%
COc1ccc(CNC(=O)c2ccc3nc(CCc4ccccc4)oc3c2)c(OC)c1	nt	6%	nt	nt
Cc1c(Br)cc(C(=O)NCc2ccco2)c(C)c1C	nt	35µM*	12%	4%
COc1cccc(C(=O)Nc2cnc(NC(=O)c3ccco3)cc2C)c1	5.2µM*	-13%	12%	-5%
SMILES	Pf growth 96h	Sm TGR block	Pf growth 48h	SARS PLpro yeast
CCOc1cc2sc(N3CCC(C(=O)Nc4ccccc4C(=O)OC)CC3)nc2cc1Br	nt	-30%	nt	nt
COCCNC(=O)c1ccc(CS(=O)(=O)c2ccccc2OC)o1	20%	32µM*	28%	3%
COc1ccc(C)cc1Nc1n[n+](-c2ccccc2)c(-c2c(OC)ccc3ccccc23)s1	?	-1%	3.7µM*	-3%
CC1=C(C(=O)OCc2ccccc2)C(c2ccc(Cl)cc2)NC(=O)N1CCCC(=O)O (stereo not drawn)	?	2%	-16%	10%
COc1ccc(/C=C2\CCCc3c2nc2ccccc2c3C(=O)OCC(=O)c2c(N)n(C)c(=O)n(C)c2=O)cc1	4.1µM*	-8%	?	16%
Cc1ccc(NC(=O)C(C)Sc2nc(-c3ccccc3)cc(=O)[nH]2)cc1 (stereo not drawn)	29%	-14%	18%	-1%
Cc1ccc2cc(CN(CC3CCCO3)C(=S)Nc3ccccc3)c(=O)[nH]c2c1C (stereo not drawn)	-5%	4%	10µM*	-4%
CC(C)(C)n1nnnc1C(c1ccc(C(F)(F)F)cc1)N(Cc1ccc(F)cc1)Cc1ccco1 (stereo not drawn)	-18%	7%	1.9µM*	-20%
c1ccc(Nc2ccccc2)cc1	39%	-2%	46%	-3%
O=C(NC(=S)Nc1cccc2cc(O)ccc12)c1ccccc1Br	13µM*	35µM*	-26%	-4%
O=C(CCN1C(=O)/C(=C/c2ccccc2Cl)SC1=S)NC1C=CS(=O)(=O)C1 (stereo not drawn)	?	-4%	-2%	-5%
CC1CN(Cc2c(O)ccc3c2oc(=O)c2ccccc23)CC(C)O1 (stereo not drawn)	2.3µM*	-22%	6.6µM*	2%
CC(C)C1(C)C(=O)N=C2c3ccccc3C(=O)N21 (stereo not drawn)	12µM*	7%	3%	5%
Cc1cc(C(F)(F)F)n2nc(-c3cnn(C)c3C(F)(F)F)c(Cl)c2n1	?	19%	3.3µM*	5%
O=C(CSC1=Nc2ccccc2C2=NC(Cc3c[nH]c4ccccc34)C(=O)N12)NC1CCCCC1 (stereo not drawn)	nt	-28%	nt	5%
c1ccc(-[n+]2nc(Nc3cccc4ccccc34)sc2-c2c3ccccc3cc3ccccc23)cc1	0.83µM*	-17%	1µM*	1%
Cc1ccc(-n2nc(-c3ccco3)cc2C(=O)O)cc1	68%	25µM*	30%	1%
CN(c1ccccc1)S(=O)(=O)c1cccc(NC(=O)CSc2nccc(=O)[nH]2)c1	nt	nt	nt	-4%
Cc1cc2cc(C(c3nnnn3CC3CCCO3)N3CCCc4ccccc43)c(=O)[nH]c2cc1C (stereo not drawn)	-21%	?	?	-2%
CCCCn1c(NS(=O)(=O)c2ccc(C)cc2)c(S(=O)(=O)c2ccccc2)c2nc3ccccc3nc21	4.1µM*	-4%	?	-7%
COc1ccc(-c2[nH]ncc2-c2ccc(Cl)cc2)c(O)c1	4.1µM*	0%	12µM*	nt
